Source: PubChem
Sampled rows, rich in hits. Any-hit rate of the full collection: about 8.7%.
G9a inh: inhibitors of human histone lysine methyltransferase G9a. Q96KQ7. G9a H3K9 monomethylation, AlphaScreen, 2 h. Potency, µM (series often up to 102 µM), without a hit: top-dose activity, negative = inhibition, hits mostly inhibitors. 8.8% of 350,000 active; further: on the % scale 0 is the no-effect control and ±100 the full control effect; nearly all actives have a fitted effect of over 75% in size
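G9a (20 nM) was preincubated 15 min with compound, then reacted 2 h at room temperature with 500 nM biotin-H3K9 peptide and 20 µM SAM. Monomethyl-H3K9 detected by AlphaScreen using anti-H3K9me1 antibody.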
HP1b chromo inh: inhibitors of HP1-beta chromodomain binding to methylated histone tails. Potency, µM (doses to about 114 µM), inactives show at the highest dose activity change, negative = inhibition, actives largely listed as inhibitors. P83916. 0.56% of 390,000 active. AID 540317. AlphaScreen HP1-beta / biotin-H3K9me3 peptide binding; further: nearly all actives have a fitted effect of over 70% in size
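HP1-beta protein (50 nM final) preincubated 30 min at room temperature with biotinylated H3(1-18)K9me3 peptide (50 nM) in PBS pH 7.4, 0.01% Tween-20, then compound added for 30 min. AlphaScreen streptavidin donor/nickel chelate acceptor beads (10 ug/mL final), 30 min dark, luminescence read.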
Sfp inh: Sfp phosphopantetheinyl transferase inhibition; Q9F4F7; Biochemical Sfp PPTase activity, qHTS; Potency, µM, without a hit: largest response in the series, negative = inhibition, usual class: inhibitors; 3.5% of 310,000 active;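 further: the enzyme is Sfp with the accession as filed and its product quenches rhodamine fluorescence; 0% = enzyme reaction without inhibitor and -100% = no enzyme wells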
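Buffer: 50 mM Hepes-Na pH 7.6, 10 mM MgCl2, 0.01% Nonidet P-40, 0.01% BSA. Enzyme 15 nM, pre-exposed to compound 15 min; substrates then added and fluorescence change tracked over 30 min.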
JMJD2A Tudor: JMJD2A Tudor domain (human) inhibition; O75164; AlphaScreen JMJD2A-Tudor / H3K4me3 peptide binding; Potency, µM (highest dose often 114 µM), for the others: at the highest dose activity change, negative = inhibition, usual class: inhibitors; 4.4% of 390,000 active; AID 504339; further: on the % scale 0 is the no-effect control and ±100 the full control effect; nearly all actives have a fitted effect of over 50% in size
12-LOX inh: ALOX12 (human) lipoxygenase inhibition | P18054 | Potency, µM (titrated, usually from 108 µM), inactives show at the top dose activity change, negative = inhibition, actives largely listed as inhibitors | 1.1% of 580,000 active | purified 12hLO, xylenol orange hydroperoxide absorbance; further: on the % scale 0 is the no-effect control and ±100 the full control effect
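Purified human 12hLO at 150 nM in 25 mM Hepes, 0.01% Triton X-100, pH 7.0, preincubated 15 min at room temperature with compound. Reaction started with 40 uM arachidonic acid, 30 min at room temperature. Hydroperoxide measured by Fe-xylenol orange, 573/405 nm absorbance ratio.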
BAZ2B inh: BAZ2B (human) inhibition; Q9UIF8; AlphaScreen BAZ2B-H3K14Ac peptide displacement; Potency, µM (doses to about 114 µM), for inactives: at the top dose activity change, negative = inhibition, most hits filed as inhibitors; 4.4% of 360,000 active; further: on the % scale 0 is the no-effect control and ±100 the full control effect; nearly all actives have a fitted effect of over 60% in size
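Compounds, titrated to a top concentration of 110 uM, were incubated 30 min at room temperature with preformed BAZ2B/acetyl-K14 H3 peptide complex (50 nM each). Proximity signal was measured by AlphaScreen after 20 min with beads.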
Starred values were filed as active, the others as inactive; ? = inconclusive; nt = no result given; ! = not confirmed by another sample; [ ] = remark or other dose. The call rests on the fitted dose curve; in most records, active means well fitted curve in the direction sought with a large enough effect; inconclusive means small, poorly fitted or top-dose-only effect, or another doubt; inactive means no such curve, though single readings can be large; an effect the other way counts as inactive or inconclusive. Potency means the concentration at half of the fitted maximal effect.

SMILES | G9a inh | HP1b chromo inh | Sfp inh | JMJD2A Tudor | 12-LOX inh | BAZ2B inh
CCOc1cc(-c2nc(C)c(C(C)=O)n2O)ccc1OCC(=O)Nc1ccc(F)cc1 | 50.1µM* | 24.7% | -3.4% | -12.9% | -4.3% | -3.7%
COC(=O)[C@H](C)NC(=O)NCCC1=CCCCC1 | 7.9% | 6.8% | 12.0% | 70.8µM* | 0.0% | -12.0%
O=C(O)[C@@H]1C[C@@H](C(=O)O)N1 | 23.8µM*! | nt | ? | nt | ? | nt
Cc1c(N2C(=O)/C(=C\c3ccccc3O)SC2=S)c(=O)n(-c2ccccc2)n1C | 1.78µM* | ? | 12.6µM* | 17.8µM* | ? | -30.4%
NC(=O)C1CCN(c2nc(-c3ccccc3F)cs2)CC1 | 1.3%[12.7 µM] | 11.9% | nt | -30.0% | ? | ?
COc1ccccc1CNS(=O)(=O)c1ccc(-n2cnnn2)c(OC)c1 | 28.2µM* | -17.3% | -9.4% | -9.7% | 28.1% | -18.2%
S=C(Nc1ccccc1)N1CCN(C/C=C/c2ccccc2)CC1 | ? | 27.6% | 3.3% | -29.8% | 33.1% | -36.3%
O=C(c1ccco1)N1CCN(C(=O)c2cc(-c3ccccn3)nc3ccc(Cl)cc23)CC1 | ? | -15.4% | 15.8µM* | -6.3%[57.1 µM] | ? | -30.3%
CN1CC(=O)N(c2ccccc2)Cc2c(NCCCc3ccccc3)ncnc21 | nt | nt | nt | nt | -23.6% | nt
CCCOC(=O)c1ccc(Oc2coc3cc(OC(=O)c4ccc5c(c4)OCO5)ccc3c2=O)cc1 | nt | nt | nt | nt | 27.2% | nt
NC(=O)c1ccc(NC(=O)C2=C(c3ccccc3)SCCO2)cc1 | nt | nt | nt | nt | 14.9% | nt
COC(=O)c1ccc(-n2c(C)cc(C(=O)CCl)c2C)cc1 | ? | 6.8% | -42.4% | -29.5% | -27.3% | ?
COc1nccnc1NS(=O)(=O)c1ccc(NC(=S)NC(=O)c2ccccc2F)cc1 | ? | ? | -22.9% | ? | 44.7µM* | ?
CCC(=O)NC(Nc1sc2c(c1C(=O)OC)CCC2)C(Cl)(Cl)Cl (stereo unspecified) | 9.1%[59 µM] | 18.3% | 20µM* | -12.8% | -24.0% | ?
O=C(O)c1ccc(Cl)c(S(=O)(=O)Nc2ccc(S(=O)(=O)Nc3cccc(Cl)c3)cc2)c1 | 56.2µM* | -1.8% | 16.2% | -5.7% | -23.8% | -33.3%
CCCCN(C)C(=O)c1nc2ccccn2c1CN1CCC[C@H]1C(=O)OC | 10.0% | -8.5% | 9.8% | 39.8µM* | 6.7% | -13.9%
Cn1cccc1CN1CCCN(S(C)(=O)=O)C(c2ccccc2)CC(=O)NCC1 (stereo unspecified) | nt | nt | nt | nt | 259.2% | nt
Cc1cc(C(c2ccc(C)o2)c2ccc(C)o2)c(O)c([N+](=O)[O-])c1 | 35.5µM* | 15.8µM* | 50.1µM* | 39.8µM* | 35.5µM* | 44.7µM*
Cc1ccccc1NC(=S)N/N=C1\CC(C)(C)Oc2ccc(O)cc21 | 35.5µM* | ? | 17.3% | 39.8µM* | 39.8µM* | ?
CCN(CC)c1ccc(NC(=O)c2ccc(NC(=O)C3CCCO3)cc2)c(C)c1 (stereo unspecified) | 8.91µM* | -12.8% | -2.8% | -32.6% | ? | -36.9%
Cc1ccc(CNC(=O)/C=C/c2ccc(Br)o2)cc1 | 1.41µM* | 15.6% | 28.2µM* | -2.4% | ? | ?
Cc1nn(-c2ccccc2)c(N)c1N=Nc1ccccc1 | 44.7µM* | ? | -2.5% | 56.2µM* | ? | 31.6µM*
COC(=O)c1cc(NC(=S)N2CCN(C(=O)C3CCCO3)CC2)cc(C(=O)OC)c1 (stereo unspecified) | -5.6% | 34.9% | 5.6% | -7.0% | -5.8% | -2.3%
COc1ccc(C(NC(=O)C(C)C)c2ccc3cccnc3c2O)cc1 (stereo unspecified) | nt | 46.3% | 7.9% | -26.0% | 5.6% | 44.7µM*
CCn1c(SCC(=O)Nc2ccc(OC)c(OC)c2)nnc1-c1ccco1 | 2.4% | 21.6% | 14.2% | -14.4% | 113.0% | 0.0%
COC1C(=O)CCC2(CO2)C1(O)C1(C)OC1CC=C(C)C (stereo unspecified) | nt | nt | nt | nt | 62.7% | nt
CC(=O)/C=C/c1ccc(C)o1 | ? | 11.0% | 39.8µM* | 4.2% | -5.0% | -4.8%
